Experimental data taken from PubChem BioAssay (NCATS).
Records with an inconclusive call do not appear. The source made the active and inactive calls. Unless noted, calls come from the whole dose curve; as a rule, active = well fitted curve in either direction with a large enough effect (not every such curve was filed as active); inconclusive = small, poorly fitted or top-dose-only effect, or another doubt; inactive = flat fitted curve, though single readings scatter.

Legend:
[1] = AP1 Signaling Pathway (AID 357);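 note: ME-180 reporter cells stimulated with EGF at its EC50 level; % is set by controls: 0 for no effect and ±100 for the full control effect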
Procedure, shortened: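 Beta-lactamase reporter under AP-1 response element, ME-180 background. Stimulus: EC50 EGF. Compound exposure 5 h, 37 °C. Detection: CCF4, 2.5 h RT, 460/530 nm. Values: AC50 from titration.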

[2] = target: Cytochrome P450 1A2 (Homo sapiens) (UniProt P05177); test: p450-cyp1a2 (AID 410; calls by dose curve; note: potency is the fitted concentration of half-maximal effect;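 for activity change, negative = inhibition: -100% = full effect of reference inhibitor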)
Procedure, shortened: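 Luminescent demethylation readout: Luciferin-ME (100uM, equal to Km) turned over by 20nM CYP1A2 for 60 min at room temperature after NADPH regeneration addition, following 10 min compound preincubation. Normalization used 57 uM furafylline as full inhibition.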

[3] = NFAT Signaling Pathway (AID 444); conditions: Jurkat NFAT-bla M1, carbachol, beta-lactamase ratio, 5 h; at 17.2 µM (top of the series) unless noted;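 note: carbachol stimulus at about its EC50 of 1 µM final; % is set by controls: 0 for no effect and ±100 for the full control effect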
Procedure, shortened: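 Jurkat cells carrying an NFAT-driven β-lactamase reporter and co-transfected muscarinic M1 receptor were treated with compound plus carbachol (1 uM final, an EC50 level) for 5 h at 37 °C. CCF4 loading followed for 1 h at RT; 460/530 nm ratio gave %activity.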

[4] = Stat Signaling Pathway (AID 446);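 note: ME-180 cervical cancer cells given 40 pM IL-6 alongside compound; SIE-controlled beta-lactamase reporter measured as 460/530 nm FRET emission ratio; % is set by controls: 0 for no effect and ±100 for the full control effect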
Procedure, shortened: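 Overnight-plated ME-180 cells bearing a STAT Inducible Element beta-lactamase reporter; 5 h co-exposure to compound and 40 pM IL-6; values normalized to 300 pM IL-6 and 125 nM JAK inhibitor controls.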

[5] = target: Glucocorticoid receptor (Homo sapiens) (UniProt P04150); test: GR-GFP Redistribution (AID 450;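 active = compounds whose dose series gives a full or clear partial fitted curve of increased nuclear translocation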; note: potency is the fitted concentration of half-maximal effect); conditions: U2OS GR-GFP nuclear translocation, laser cytometry, 2 h
[6] = target: Glucocorticoid receptor (Homo sapiens) (UniProt P04150); test: GR-EFC Redistribution (AID 451; calls by dose curve; note: potency is the fitted concentration of half-maximal effect); conditions: CHO-K1 GR-EFC translocation, beta-gal luminescence, 2 h
Procedure, shortened: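 CHO-K1 cells stably expressing nuclear-localized β-gal enzyme acceptor and GR fused C-terminally to the enzyme donor fragment; ligand-driven nuclear translocation restores β-gal by complementation. Compounds titrated up to 46 uM final, 2 h at 37 °C; luminescence read.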

[7] = target: Mitogen-activated protein kinase 10 (Mus musculus) (UniProt Q61831); test: JNK3 AlphaScreen Assay (AID 530);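 note: kinase came from lysate of stimulated human HepG2 cells; signal reports phosphorylation of biotinylated GST-cJun 1-79 at Ser73 with 10 µM ATP; % is set by controls: 0 for no effect and ±100 for the full control effect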
Procedure, shortened: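 Phosphorylation of biotinylated GST-cJun(1-79) at Ser73 is measured by AlphaScreen proximity luminescence. Enzyme is JNK3 in HepG2 lysates activated with interleukin-1beta and tumor necrosis factor alpha; ATP is 10 uM final.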

[8] = target: 3',5'-cyclic-AMP phosphodiesterase 4B (Homo sapiens) (UniProt Q07343); test: qHTS Assay for Inhibitors of PDE-IV (AID 607; active = well fitted activation curve with a large enough effect in the main read-out, with a control signal flat, not every such curve was filed as active; note: % of control where 0% means no effect)
Procedure, shortened: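 Live HEK293 cells with a modified cyclic nucleotide-gated (CNG) channel report intracellular cAMP via membrane-potential dye fluorescence (ex 535/em 590 nm). Endogenous PDE-IV was targeted. Compounds were tested at up to 22.9 uM final; RO 20-1724 100 uM served as control.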

[9] = qHTS Assay for Lipid Storage Modulators (AID 1519; calls by dose curve); conditions: Drosophila S3 cells, BODIPY lipid droplet/cell ratio, laser cytometry, cells loaded with oleic acid; for activity change, negative = inhibition: at 25.7 µM (top of the series)
Procedure, shortened: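 Cells seeded at 5,000 per well were treated with compounds over a concentration series and loaded with oleic acid (400 uM, as added). Lipid droplet fluorescence (488 nm excitation, 500-530 nm channel) was read by laser-scanning cytometry and normalized to 20 uM Triacsin C.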

[10] = target: Ubiquitin carboxyl-terminal hydrolase 1 (Homo sapiens) (UniProt O94782); test: Inhibitors of USP1/UAF1: Pilot qHTS (AID 504865; active = well fitted curve in the direction sought with a large enough effect; an effect the other way counts as inactive or inconclusive;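 note: rhodamine fluorescence freed from ubiquitin-rhodamine substrate followed over time; top concentration of the series differs between compounds; % is set by controls: 0 for no effect and ±100 for the full control effect; nearly all actives have a fitted effect of over 35% in size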)
Procedure, shortened: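 Enzyme-free wells gave the negative control, while test wells held 1nM USP1/UAF1 preincubated with compound for 15 min at room temperature. Ub-Rho at 150nM final started the reaction, and fluorescence at 480/540 nm was recorded kinetically.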

[11] = target: Luciferin 4-monooxygenase (Photinus pyralis) (UniProt P08659); test: Biochemical firefly luciferase enzyme assay for NPC (AID 624030; active = well fitted curve in the direction sought with a large enough effect; an effect the other way counts as inactive or inconclusive;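 note: purified P. pyralis luciferase at 10 nM with luciferin and ATP substrate; 0% = DMSO and -100% = full luciferase inhibition by PTC124 control; nearly all actives have a fitted effect of over 70% in size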)
Procedure, shortened: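 Counter-screen for direct inhibition of the luciferase enzyme by approved-drug library compounds, run at 10 nM enzyme in 50 mM Tris acetate (final). Luminescence was read within 5 min of enzyme-buffer addition and normalized to PTC124 versus DMSO (0%).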

[12] = S16 Schwann cell viability assay (CellTiter-Glo assay) (AID 624031; active = well fitted curve in the direction sought with a large enough effect; an effect the other way counts as inactive or inconclusive;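 note: native untransfected S16 rat Schwann cells; cellular ATP luminescence as a viability measure; plate controls were DMSO-treated cells for no effect and cell-free wells for full effect; nearly all actives have a fitted effect of over 70% in size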)
Procedure, shortened: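 Parental S16 cells, 24 h compound, 37 °C. ATP-luminescence viability; DMSO = 0% activity, empty wells as reference; curves classified by fit quality and efficacy.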

[13] = S16 Schwann cell PMP22 intronic element beta-lactamase assay (AID 624044; calls by dose curve;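 note: 0% = DMSO and -100% = potassium clavulanate positive control; nearly all actives have a fitted effect of over 15% in size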)
Procedure, shortened: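 Beta-lactamase reporter under a PMP22 intronic regulatory element in stable S16 rat Schwann cells; 24 h compound exposure. 460 nm blue signal normalized between DMSO (0%) and potassium clavulanate, with 535 nm FRET tracking viability; curves classed by r2 and response.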

[14] = qHTS profiling for inhibitors of Plasmodium falciparum proliferation (AID 504749; active = well fitted curve in the direction sought with a large enough effect; an effect the other way counts as inactive or inconclusive;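 note: 0% = DMSO vehicle and full inhibition = artemisinin control; nearly all actives have a fitted effect of over 60% in size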); conditions: P. falciparum in erythrocytes, SYBR Green DNA, 72 h, at 12.8 µM (top of the series)
Procedure, shortened: (§1)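 Quantitative HTS: compounds pinned into medium, infected erythrocytes added (0.3% parasitemia, 2.5% hematocrit), 72 h culture at 37 C under 5% CO2. Saponin/Triton lysis with SYBR Green I, overnight RT, then fluorescence read.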

[15] = tested on: C2A; test: as above; conditions: P. falciparum in erythrocytes, SYBR Green DNA, 72 h; series mostly up to 12.8 µM
Procedure, shortened: as §1

[16] = tested on: CP217; test: as above; conditions: P. falciparum in erythrocytes, SYBR Green DNA, 72 h; series mostly up to 12.8 µM
Procedure, shortened: as §1

[17] = tested on: CP250; test: as above; conditions: P. falciparum in erythrocytes, SYBR Green DNA, 72 h; series mostly up to 12.8 µM
Procedure, shortened: as §1

[18] = tested on: FAB9; test: as above; conditions: P. falciparum in erythrocytes, SYBR Green DNA, 72 h; series mostly up to 12.8 µM
Procedure, shortened: as §1

[19] = tested on: JCK; test: as above; conditions: P. falciparum in erythrocytes, SYBR Green DNA, 72 h; series mostly up to 12.8 µM
Procedure, shortened: as §1

[20] = tested on: SC27B; test: as above; conditions: P. falciparum in erythrocytes, SYBR Green DNA, 72 h; series mostly up to 12.8 µM
Procedure, shortened: as §1

[21] = measured here: cell count channel max response
[22] = measured here: lipid channel max response

Sequence of Ubiquitin carboxyl-terminal hydrolase 1 (Homo sapiens) (O94782 whole entry, looked up): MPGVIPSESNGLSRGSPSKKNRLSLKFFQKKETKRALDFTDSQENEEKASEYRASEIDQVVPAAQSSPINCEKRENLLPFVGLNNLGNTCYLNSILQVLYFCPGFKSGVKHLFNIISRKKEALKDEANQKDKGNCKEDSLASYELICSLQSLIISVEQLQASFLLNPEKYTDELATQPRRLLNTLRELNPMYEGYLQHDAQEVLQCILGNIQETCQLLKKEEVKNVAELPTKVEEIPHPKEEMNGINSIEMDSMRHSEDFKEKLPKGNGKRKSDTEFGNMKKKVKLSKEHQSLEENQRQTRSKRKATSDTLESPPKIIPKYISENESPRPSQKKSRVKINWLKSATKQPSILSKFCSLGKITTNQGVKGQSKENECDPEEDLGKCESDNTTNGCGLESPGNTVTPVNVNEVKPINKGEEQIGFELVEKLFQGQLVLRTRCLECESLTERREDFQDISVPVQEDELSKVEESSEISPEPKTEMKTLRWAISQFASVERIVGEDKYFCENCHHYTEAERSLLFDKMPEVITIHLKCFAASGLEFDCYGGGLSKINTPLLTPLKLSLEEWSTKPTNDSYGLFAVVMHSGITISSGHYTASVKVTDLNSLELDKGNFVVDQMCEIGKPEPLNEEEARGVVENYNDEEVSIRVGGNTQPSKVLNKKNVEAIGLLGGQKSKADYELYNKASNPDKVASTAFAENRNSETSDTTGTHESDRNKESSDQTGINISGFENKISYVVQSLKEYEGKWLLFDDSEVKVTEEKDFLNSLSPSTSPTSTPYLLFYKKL
Sequence of Glucocorticoid receptor (Homo sapiens) (P04150 whole entry, looked up, the tested form may be a part): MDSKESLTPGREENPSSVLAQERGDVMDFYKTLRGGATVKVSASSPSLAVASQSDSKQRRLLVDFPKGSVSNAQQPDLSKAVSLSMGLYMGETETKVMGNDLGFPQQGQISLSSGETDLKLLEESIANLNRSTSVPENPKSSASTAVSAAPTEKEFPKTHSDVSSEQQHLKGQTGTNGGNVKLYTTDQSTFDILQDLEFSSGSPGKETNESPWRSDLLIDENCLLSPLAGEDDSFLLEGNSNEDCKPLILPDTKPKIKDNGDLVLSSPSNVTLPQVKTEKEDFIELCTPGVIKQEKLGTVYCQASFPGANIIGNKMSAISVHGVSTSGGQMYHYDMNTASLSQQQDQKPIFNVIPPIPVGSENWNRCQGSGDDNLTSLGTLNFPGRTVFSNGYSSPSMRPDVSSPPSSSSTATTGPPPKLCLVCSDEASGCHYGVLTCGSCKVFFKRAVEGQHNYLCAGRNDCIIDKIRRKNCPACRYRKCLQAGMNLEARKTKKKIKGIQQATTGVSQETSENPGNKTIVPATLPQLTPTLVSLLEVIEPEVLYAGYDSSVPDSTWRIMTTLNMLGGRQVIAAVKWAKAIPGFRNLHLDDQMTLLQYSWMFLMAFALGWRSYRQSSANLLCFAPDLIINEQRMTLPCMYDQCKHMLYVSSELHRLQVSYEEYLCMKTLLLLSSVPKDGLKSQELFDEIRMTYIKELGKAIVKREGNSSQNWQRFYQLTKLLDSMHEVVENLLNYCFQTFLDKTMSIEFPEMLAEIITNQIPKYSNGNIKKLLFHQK
Sequence of Cytochrome P450 1A2 (Homo sapiens) (P05177 whole entry, looked up): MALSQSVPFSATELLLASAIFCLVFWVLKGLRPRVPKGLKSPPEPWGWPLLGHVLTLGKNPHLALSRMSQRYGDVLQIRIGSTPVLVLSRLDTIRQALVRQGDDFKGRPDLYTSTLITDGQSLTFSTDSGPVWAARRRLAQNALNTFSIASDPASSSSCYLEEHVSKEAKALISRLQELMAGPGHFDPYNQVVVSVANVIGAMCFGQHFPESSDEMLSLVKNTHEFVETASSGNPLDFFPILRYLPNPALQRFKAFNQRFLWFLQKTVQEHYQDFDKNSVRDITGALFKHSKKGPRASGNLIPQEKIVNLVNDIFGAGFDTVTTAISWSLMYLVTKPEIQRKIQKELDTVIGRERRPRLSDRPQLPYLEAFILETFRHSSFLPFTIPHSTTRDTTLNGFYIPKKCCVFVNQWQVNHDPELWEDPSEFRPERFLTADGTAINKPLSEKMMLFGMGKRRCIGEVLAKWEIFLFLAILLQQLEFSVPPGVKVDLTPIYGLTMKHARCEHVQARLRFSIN
Sequence of 3',5'-cyclic-AMP phosphodiesterase 4B (Homo sapiens) (Q07343 whole entry, looked up): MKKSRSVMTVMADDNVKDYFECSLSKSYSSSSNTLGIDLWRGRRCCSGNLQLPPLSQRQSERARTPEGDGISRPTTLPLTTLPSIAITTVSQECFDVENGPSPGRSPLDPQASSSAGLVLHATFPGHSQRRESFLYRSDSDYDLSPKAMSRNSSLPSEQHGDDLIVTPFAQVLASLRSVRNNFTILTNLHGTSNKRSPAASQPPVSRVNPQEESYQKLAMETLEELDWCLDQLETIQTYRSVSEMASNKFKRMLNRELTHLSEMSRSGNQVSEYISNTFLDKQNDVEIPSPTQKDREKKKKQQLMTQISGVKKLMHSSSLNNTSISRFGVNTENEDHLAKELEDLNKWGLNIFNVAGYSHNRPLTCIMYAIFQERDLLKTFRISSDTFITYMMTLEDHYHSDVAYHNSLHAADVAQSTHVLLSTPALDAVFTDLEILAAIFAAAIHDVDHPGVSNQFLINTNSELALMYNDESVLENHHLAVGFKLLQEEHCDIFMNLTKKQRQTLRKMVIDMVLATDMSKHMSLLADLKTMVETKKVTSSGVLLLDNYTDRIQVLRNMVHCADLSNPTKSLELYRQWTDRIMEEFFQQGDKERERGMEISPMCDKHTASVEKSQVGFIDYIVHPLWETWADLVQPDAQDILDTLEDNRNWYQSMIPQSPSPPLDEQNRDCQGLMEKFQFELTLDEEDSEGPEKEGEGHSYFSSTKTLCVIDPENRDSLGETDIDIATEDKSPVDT
Sequence of Luciferin 4-monooxygenase (Photinus pyralis) (P08659 whole entry, looked up): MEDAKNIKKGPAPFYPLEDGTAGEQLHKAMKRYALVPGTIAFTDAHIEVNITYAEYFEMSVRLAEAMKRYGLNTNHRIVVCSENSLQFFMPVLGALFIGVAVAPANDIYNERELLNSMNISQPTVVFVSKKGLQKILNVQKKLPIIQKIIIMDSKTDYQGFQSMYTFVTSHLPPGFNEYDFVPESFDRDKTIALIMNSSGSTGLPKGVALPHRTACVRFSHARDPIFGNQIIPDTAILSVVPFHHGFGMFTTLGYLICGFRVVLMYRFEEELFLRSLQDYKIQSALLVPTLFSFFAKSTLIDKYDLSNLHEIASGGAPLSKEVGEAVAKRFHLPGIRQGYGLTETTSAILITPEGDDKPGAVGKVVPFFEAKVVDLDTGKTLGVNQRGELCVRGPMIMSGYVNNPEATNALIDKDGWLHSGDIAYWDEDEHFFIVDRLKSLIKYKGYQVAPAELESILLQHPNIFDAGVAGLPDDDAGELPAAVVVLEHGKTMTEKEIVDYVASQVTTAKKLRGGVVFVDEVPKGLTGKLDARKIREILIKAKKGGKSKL

O=C(/C=C\c1ccc(O)c(O)c1)O[C@@H]1C[C@](O)(C(=O)O)C[C@@H](O)[C@@H]1O
inactive: outcome [1] | Potency [2] | activity change, negative = inhibition [3] -0.271% | outcome [4] | Potency [5] > 20.6 µM | Potency [6] > 20.6 µM | Potency [7] | outcome [8] | activity change, negative = inhibition [9] 2.29% | Potency [10]
3.23%: max response [9, 22]
1.17%: max response [9, 21]

C[C@@H]1C(=O)O[C@@H]2C[C@]34[C@H]5C[C@@H](C(C)(C)C)[C@@]36[C@@H](OC(=O)[C@@H]6O)O[C@@]4(C(=O)O5)[C@@]12O
inactive: outcome [1] | Potency [2] | activity change, negative = inhibition [3] 0.0686% | outcome [4] | Potency [5] > 20.6 µM | Potency [6] > 20.6 µM | Potency [7] | outcome [8] | activity change, negative = inhibition [9] -0.102% | Potency [10]
-6.41%: max response [9, 22]
-9.92%: max response [9, 21]

Cc1c(C)c2c(c(C)c1O)CC[C@@](C)(C(=O)O)O2
active: Potency [2] 20 µM
inactive: outcome [1] | activity change, negative = inhibition [3] 9.85% | outcome [4] | Potency [5] > 20.6 µM | Potency [6] > 20.6 µM | Potency [7] | outcome [8] | activity change, negative = inhibition [9] 0.436% | Potency [10]
-15.9%: max response [9, 21]
-17.6%: max response [9, 22]

C[C@]12C=CC(=O)C=C1CC[C@@H]1[C@H]3C[C@@H](O)[C@](O)(C(=O)CO)[C@@]3(C)C[C@H](O)[C@]12F
6.57%: max response [9, 22]
active: Potency [5] 0.108 µM | Potency [6] 0.0827 µM
inactive: outcome [1] | Potency [2] | activity change, negative = inhibition [3] 7.24% | outcome [4] | Potency [7] | outcome [8] | activity change, negative = inhibition [9] -1.03% | Potency [10]
6.41%: max response [9, 21]

CNc1ncnc2c1ncn2[C@@H]1O[C@H](CO)[C@@H](O)[C@@H]1O
inactive: outcome [1] | Potency [2] | activity change, negative = inhibition [3] -5.4% | outcome [4] | Potency [5] > 20.6 µM | Potency [6] > 20.6 µM | Potency [7] | outcome [8] | activity change, negative = inhibition [9] -4.48% | Potency [10]
-18.6%: max response [9, 21]
-24.1%: max response [9, 22]

OC[C@@H](O)CN1CCN(c2ccccc2)CC1
-9.92%: max response [9, 21]
inactive: outcome [1] | Potency [2] | activity change, negative = inhibition [3] 3.85% | outcome [4] | Potency [5] > 20.6 µM | Potency [6] > 20.6 µM | Potency [7] | outcome [8] | activity change, negative = inhibition [9] 0.251% | Potency [10]
-7.93%: max response [9, 22]

CS(=O)(=O)c1ccc([C@H](O)[C@H](CO)NC(=O)C(Cl)Cl)cc1
3.5%: max response [9, 21]
inactive: outcome [1] | Potency [2] | activity change, negative = inhibition [3] 1.44% | outcome [4] | Potency [5] > 20.6 µM | Potency [6] > 20.6 µM | Potency [7] | outcome [8] | activity change, negative = inhibition [9] -0.717% | Potency [10] | Potency [11] | outcome [12] | Potency [13] | activity, negative = inhibition ([14]; parasite line A) -20.3% | activity, negative = inhibition ([14]; parasite line B) -19.1% | Potency [15] | Potency [16] | Potency [17] | Potency [18] | Potency [19] | Potency [20]
5.27%: max response [9, 22]
